# HP1b chromo inh = HP1-beta chromodomain-methylated histone interaction inhibition; actives 0.56% (n = 390,000); P83916; AID 540317; AlphaScreen HP1-beta / biotin-H3K9me3 peptide binding; Potency, µM (series often up to 114 µM), inactives show at the highest dose activity change, negative = inhibition, most hits filed as inhibitors; also: nearly all actives have a fitted effect of over 70% in size
# Target sequence (P83916 whole entry, looked up): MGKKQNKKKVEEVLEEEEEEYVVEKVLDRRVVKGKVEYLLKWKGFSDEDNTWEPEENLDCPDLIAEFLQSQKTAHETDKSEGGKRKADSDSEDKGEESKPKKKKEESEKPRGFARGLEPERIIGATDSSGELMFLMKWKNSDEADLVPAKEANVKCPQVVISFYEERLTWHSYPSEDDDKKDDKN
#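 Compound inhibition of the preformed complex between 50 nM HP1-beta and 50 nM biotinylated H3K9me3 peptide was read by AlphaScreen. Buffer was PBS pH 7.4 with 0.01% Tween-20. Incubations ran 30 min at room temperature, with 10 ug/mL donor/acceptor beads.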
# G9a inh = G9a (human) methyltransferase inhibition. G9a H3K9 monomethylation, AlphaScreen, 2 h. Potency, µM (doses to about 102 µM), inactives show top-dose activity, negative = inhibition, most hits filed as inhibitors. actives 8.8% (n = 350,000); also: % is scaled to controls: 0 for no effect and ±100 for the full control effect; nearly all actives have a fitted effect of over 75% in size
# Target sequence (Q96KQ7 913-1193 limits assumed): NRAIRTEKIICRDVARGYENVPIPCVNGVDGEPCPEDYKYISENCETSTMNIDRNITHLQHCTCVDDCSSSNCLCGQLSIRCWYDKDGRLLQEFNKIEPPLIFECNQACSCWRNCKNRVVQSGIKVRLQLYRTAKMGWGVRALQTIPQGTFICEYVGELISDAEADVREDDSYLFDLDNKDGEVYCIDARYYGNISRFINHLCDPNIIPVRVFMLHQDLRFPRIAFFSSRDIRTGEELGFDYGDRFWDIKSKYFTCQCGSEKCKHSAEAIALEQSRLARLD
#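 Methyltransferase reactions run at room temperature for 2 h (20 nM enzyme, 500 nM biotin-H3K9 peptide, 20 uM SAM) after a 15 min compound preincubation; product detected by AlphaScreen beads and anti-H3K9me1 antibody.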
# Sfp inh = Sfp phosphopantetheinyl transferase inhibition. actives 3.5% (n = 310,000). Biochemical Sfp PPTase activity, qHTS. Potency, µM, without a hit: largest response in the series, negative = inhibition, hits mostly inhibitors. AID 1490;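 also: the enzyme is Sfp with the accession as filed and its product quenches rhodamine fluorescence; 0% = enzyme reaction without inhibitor and -100% = no enzyme wells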
#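 With Hepes-Na pH 7.6 buffer containing 10 mM MgCl2, Sfp (15 nM) modified BHQ-2-YbbR (12.5 uM) using rhodamine-CoA (5 uM). Two reads 30 minutes apart at 525/598 nm yielded each well's rate.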
# BAZ2B inh = BAZ2B (human) inhibition | actives 4.4% (n = 360,000) | AID 504333 | AlphaScreen BAZ2B-H3K14Ac peptide displacement | Q9UIF8 | Potency, µM (top dose mostly 114 µM), without a hit: at the top dose activity change, negative = inhibition, most hits filed as inhibitors; also: % is scaled to controls: 0 for no effect and ±100 for the full control effect; nearly all actives have a fitted effect of over 60% in size
#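 In this displacement format the biotinylated H3(5-23) peptide acetylated at Lys14 serves as ligand at 50 nM, with BAZ2B at 50 nM in PBS pH 7.4 containing 0.01% Tween-20. Donor and acceptor beads are 10 ug/mL final.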
# L3MBTL1 inh = inhibitors of human L3MBTL1. AlphaScreen L3MBTL1–H3K9me1 peptide binding. Q9Y468. Potency, µM (titrated, usually from 57.1 µM), for the others: at the top dose activity, negative = inhibition, hits mostly inhibitors. actives 0.66% (n = 230,000). AID 485360; also: % is scaled to controls: 0 for no effect and ±100 for the full control effect; nearly all actives have a fitted effect of over 60% in size
#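 AlphaScreen proximity signal between nickel-chelate acceptor and streptavidin donor beads (final 10 ug/mL) reports binding of 50 nM L3MBTL1 to 75 nM biotin-H3 K9me1 peptide; complex incubated with compounds 30 min at room temperature; cefsulodin titration as control.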
# JMJD2A Tudor = blocks the human JMJD2A Tudor domain; O75164; AlphaScreen JMJD2A-Tudor / H3K4me3 peptide binding; Potency, µM (series often up to 114 µM), without a hit: at the highest dose activity change, negative = inhibition, most hits filed as inhibitors; actives 4.4% (n = 390,000); AID 504339; also: % is scaled to controls: 0 for no effect and ±100 for the full control effect; nearly all actives have a fitted effect of over 50% in size
# Active calls of the source: *; ? = inconclusive; · = no result shown; [ ] = dose if it differs, or a comment. A selection: hits, their analogues and other compounds. The true share with any hit is near 12%. Calls follow the shape of the dose curve; as a rule, active = well fitted curve in the direction sought with a large enough effect; inconclusive = small, poorly fitted or top-dose-only effect, or another doubt; inactive = no such curve, though single readings can be large; an effect the other way counts as inactive or inconclusive. Potency is read from the fitted curve at half-maximal effect.
SMILES,HP1b chromo inh,G9a inh,Sfp inh,BAZ2B inh,L3MBTL1 inh,JMJD2A Tudor
CCOC(=O)c1c(N)n(-c2ccc(Cl)c(Cl)c2)c2nc3ccccc3nc12,31%,8%[59 µM],·,0%,·,-2%
CC1CN(C(=O)N[C@@H](Cc2ccccc2)C(=O)O)CC(C)O1 (some centres not stated),25%,56µM*,10%,-7%,3%,-2%
Cc1ccccc1OC(=O)CSc1nnc(-c2ccc3c(c2)OCO3)o1,39%,?,·,-21%,·,-11%
O=c1cc(-c2ccccc2)nc2nc(SCc3ccccc3)[nH]n12,3%,-12%[12.7 µM],7%,79µM*,·,?
COc1ccc(-n2cc(CNCCc3ncc(C)[nH]3)c(-c3ccccc3Cl)n2)cc1,30%,35µM*,-5%,?,-7%,-28%
CC(OC(=O)c1cccc(N2C(=O)c3ccccc3C2=O)c1)C(=O)Nc1ccc(N(C)C)cc1 (configuration not stated),7%,16%[59 µM],-22%,?,-7%,-12%
O=C(CN1C(=O)/C(=C2\SC(=S)N(CCS(=O)(=O)O)C2=O)c2ccccc21)Nc1cccc(Br)c1,50µM*,8.9µM*,56µM*,8.9µM*,·,50µM*
Cc1cc(C(=O)Nc2sc(C)c(-c3ccc(F)cc3)c2C(N)=O)no1,-5%,-47%[59 µM],-1%,17%,43%,-15%
CC1CC(OC(=O)C(O)c2ccccc2)CC(C)(C)C1 (configuration not stated),·,38%[59 µM],19%,·,·,·
CCCN(CCC)CC(C)(C)NS(=O)(=O)c1ccc(Cl)cc1,?,?,-28%,?,12%,2.5µM*
CC#Cc1cc2c(cc1O)CCC1C2CCC2(C)C(O)CCC12 (configuration not stated),?,·,·,·,·,79µM*
COc1ccc(-c2nc(-c3ccccc3)c(-c3ccc(F)cc3)[nH]2)c(OC)c1C,-12%,?,·,25µM*,·,?
Cc1cc(C)cc(NC(=O)Cn2nnc(C(=O)NCc3ccccc3Cl)c2N)c1,43%,1.1µM*,14%,-3%,·,-5%
Cc1ccc(C)c(SCC(=O)Nc2oc(C)c3c(C)n[nH]c(=O)c23)c1,14%,40µM*,·,-9%,-8%,-16%
CC(C)(C)NC(=O)C(=O)NNC(=O)c1ccccc1Br,24%,22µM*,-3%,?,3%,-20%
CN(Cc1ccsc1)C(=O)CCc1nnc(Cc2c[nH]c3ccccc23)o1,-16%,9%,31%,-1%,5%,45µM*
CCN1CCN(Cc2c(C(=O)N/N=C(\C)c3ccc(Cl)cc3)nnn2-c2nonc2N)CC1,36%,28µM*,-1%,?,·,-27%
O=C(Nc1ccccc1C(F)(F)F)c1noc2c1CCCCC2,69%,29%[59 µM],·,82%,·,39%
CCCn1nnnc1NCc1ccc(N2CCCC2)cc1,12%,3.5µM*,1%,-3%,10%[11.4 µM],-32%
CN1CCN(CC(=O)c2ccccc2F)CC1,?,4.5µM*,56µM*,22µM*,·,6.3µM*
O=C(NCc1ccccc1)C1(C(F)(F)F)C/C(=C/Cc2ccccc2)CCCO1 (configuration not stated),8%,·,-10%,·,·,-19%
O=C(O)c1ccccc1/C=N/Nc1ccc(S(=O)(=O)N2CCCC2)cc1[N+](=O)[O-],-2%,?,-1%,?,-21%,-35%
O=c1c(O[C@@H]2O[C@H](CO)C(O)C2O)c(-c2ccc(O)c(O)c2)oc2cc(O)cc(O)c12 (some centres not stated),14%,·,·,·,14µM*,-30%
COc1ccc(-c2nnc3ccc(SCC(=O)N4CCN(c5ccccc5)CC4)nn23)cc1,34%,·,·,·,·,?
O=C(NCCc1ccccc1)c1ccc(CSc2nc3ccncc3n2Cc2ccc(F)cc2)cc1,45%,2%[59 µM],·,-8%,·,-11%
SMILES,HP1b chromo inh,G9a inh,Sfp inh,BAZ2B inh,L3MBTL1 inh,JMJD2A Tudor
O=C(NNS(=O)(=O)c1ccc(C(=O)NC2CCCC2)cc1)c1ccncc1,20%,50µM*,-14%,-30%,19%,1.3µM*
O=C1C2=CC[C@H]3C(=O)N(Cc4ccc5c(c4)OCO5)C(=O)[C@@H]3[C@@H]2[C@H](O)[C@@H]2O[C@H]12,·,·,-4%,·,·,·
O=C(NCC1CCCO1)/C(=C\c1ccccc1)NC(=O)c1ccccc1 (configuration not stated),-4%,·,6%,-8%,5%,-13%
Cc1ccc(C)c(-n2sc3ccc(F)cc3c2=O)c1,-25%,-1%[0.501 µM],·,18µM*,-3%,14µM*
Cc1ccc(Cl)cc1N1CCN(C(=O)c2cc(S(=O)(=O)N3CCCCCC3)cn2C)CC1,5%[57 µM],-36%[59 µM],·,?,·,-36%
COc1ccc(CN(Cc2ccccc2)C(=O)c2ccccc2O)cc1,·,·,·,·,·,68%
CC(Oc1ccc(Cl)cc1)C(=O)Nc1ccc(S(=O)(=O)Nc2nccs2)cc1 (configuration not stated),-4%,-2%[59 µM],28%,-19%,·,-18%
CC(/C=C/c1ccco1)=N\NC(=O)CNc1ccc2ccccc2c1,-20%,5.6µM*,-6%,35µM*,35µM*,?
Clc1ccc(Nc2nc(-c3cccnc3)cs2)cc1,26%,?,79µM*,-31%,·,-13%
O=C(NC(=S)N1CCCCC1CO)c1cccs1 (configuration not stated),-32%,·,·,·,-9%,2.8µM*
CC(C)C[C@@H](CNCC(=O)[C@H](Cc1c[nH]c2ccccc12)NC(=O)c1[nH]cnc1C(=O)N[C@@H](C)CN)NC(=O)c1nc[nH]c1C(=O)N[C@@H](C)C(=O)O,27%,·,·,·,·,50µM*
CS(=O)(=O)c1cccc(-c2nnc(NC(=O)c3ccc4c(c3)OCCO4)o2)c1,22%[57 µM],44%[59 µM],·,?,·,-16%
COCC(C)NC(=O)c1cc2c(=O)n3cccc(C)c3nc2s1 (configuration not stated),16%,15%[59 µM],·,1%,·,5%
COc1ccc(Cn2ccc3nc(C)c(C(=O)Nc4cc(C)cc(C)c4)cc3c2=O)cc1,23%,11%[59 µM],·,-11%,·,-7%
Cc1cc(OCc2cc(C(=O)N(C)CCCN3CCOCC3)no2)cc(C)c1Cl,19%,-3%,-8%,-18%,·,89µM*
O=C1c2cccnc2C(=O)N1C1CCCCC1,31%,108%[59 µM],23%,79µM*,2%,-8%
COc1ccccc1-c1noc(CSc2nnc(Cc3ccccc3)n2-c2ccc(C)c(C)c2)n1,31%,-24%[59 µM],·,-26%,·,-27%

# Screens as filed in PubChem.
